Screening results deposited in PubChem by National Center for Advancing Translational Sciences (NCATS).
A647 fluor – A647 region autofluorescence; Compound fluorescence, A647 channel (570/671 nm), Tris buffer; max dye-equivalent concentration, M; 59,000 tested, under 10 active; AID 592
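Each compound's intrinsic fluorescence at 570 nm excitation and 671 nm emission is measured across its concentration series in 100 mM Tris, pH 8.0, after 15 min at room temperature, and reported relative to an A647 curve.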
A488 autofl – compound autofluorescence in A488 spectral region; compound autofluorescence, A488 spectral region, dye equivalency; Compound Type: qHTS ECL - MLSMR; max dye equivalency, M; 59,000 compounds, 0.1% hits
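Readout is A488 dye-equivalent concentration, calibrated by a per-plate six-point Alexa 488 series. Compounds in 100 mM Tris buffer pH 8.0 were incubated 15 min at room temperature. Plates were imaged using 480 nm excitation/540 nm emission filters.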
Fluorescein autfl – fluorescein region autofluorescence | Compound autofluorescence, 480/540 nm, fluorescein-equivalent; stronger effect = higher value | max fluorescein-equivalent concentration, M | 59,000 compounds, 0.91% hits | AID 593; in the data active means max fluorescein-equivalent concentration above about 10 nM; inconclusive means between about 1.1 nM and that limit
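In this qHTS profile, compound fluorescence was measured with a 480 nm/540 nm filter pair following a 15-min room-temperature incubation in 100 mM Tris (pH 8.0). A six-point fluorescein series on each plate served for normalization.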
Texas Red fluor – compound fluoresces in the Texas Red spectral region | max dye-equivalent concentration, M | 59,000 compounds, 0.06% hits | Compound fluorescence, Texas Red channel, 547/618 nm; stronger effect = higher value; in the data active means max dye-equivalent concentration above about 10 nM; inconclusive means between about 1.1 nM and that limit
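Compound titrations in 100 mM Tris pH 8.0 were incubated 15 min at room temperature and read at 547 nm excitation / 618 nm emission. Texas Red six-point standard curve on each plate converted fluorescence to dye-equivalent concentration.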
Rhodamine fluor – rhodamine region autofluorescence. 59,000 compounds, 0.05% hits. AID 594. max dye-equivalent concentration, M. Rhodamine-region fluorescence, 547/598 nm, Tris buffer; stronger effect = higher value; in the data active means max dye-equivalent concentration above about 11 nM; inconclusive means between about 1.1 nM and that limit
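Compound fluorescence in 100 mM Tris, pH 8.0, read after 15 min at room temperature with 547 nm excitation and 598 nm emission. Output is dye-equivalent concentration from an on-plate rhodamine standard series.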
Resorufin autofl – compounds fluorescent in resorufin spectral region | Compound fluorescence, resorufin region 547/598 nm, buffer; stronger effect = higher value | max dye-equivalent concentration, M | 59,000 compounds, 0.04% hits | AID 588
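Tris 100 mM pH 8.0; compound added, 15 min RT; CCD imager read, ex 547 nm/em 598 nm; signal normalized to resorufin standard curve (six concentrations per plate) as dye-equivalent concentration.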
A number is an active result; - = inactive; ? = inconclusive; ! = a repeat was not active. Hits are enriched below; roughly 0.9% of the tested compounds scored in any of these assays. Unless noted, how the calls were made is not given here.

SMILES | A647 fluor | A488 autofl | Fluorescein autfl | Texas Red fluor | Rhodamine fluor | Resorufin autofl
CCCCNC(=O)c1cc2c(=O)n3cccc(C)c3nc2n(Cc2ccncc2)c1=N | - | - | 1.6e-08M | ? | - | -
CC(=O)C1(C)OC(N)=C(C#N)C(c2ccccc2)C1(C#N)C#N (stereo not given) | - | - | 1.08e-08M | - | - | -
CO[C@@]12C[C@@H](COC(=O)c3cncc(Br)c3)CN(C)[C@H]1Cc1cn(C)c3cccc2c13 | - | - | 2.5e-08M! | - | - | -
CN(C)Cc1ccccc1-c1nccc(NCc2cccs2)n1 | - | - | 1.09e-08M | - | - | -
Cc1nc2ccccn2c1/C(O)=C1\C(=O)C(=O)N(CCN2CCOCC2)C1c1ccncc1 (stereo not given) | - | - | - | ? | - | -
CN1CCc2c(sc(/N=C/c3ccco3)c2C(N)=O)C1 | - | ? | 2.5e-08M | - | - | -
O=c1[nH]c(=O)n([C@@H]2C[C@H](O)[C@H](CO)O2)cc1I | - | - | ? | - | - | -
Oc1ccc2cccnc2c1 | - | - | 1.61e-08M | - | - | -
Cn1c2ccccc2c(=O)n2c(=O)c3ccccc3cc12 | - | ? | 3.94e-08M | - | - | -
CC(=O)[C@@H]1[C@H]2[C@@H](C(=O)[C@H]3OC[C@H]2O3)[C@@H]2C=Cc3ccccc3N12 | - | - | 1.09e-08M | ? | - | -
CCOn1c(=O)c(-c2ccc(OC)cc2)[n+]([O-])c2ccccc21 | - | - | - | - | - | -
CN(C)CCCNC(=O)c1ccc(-c2ccccc2)cc1 | - | - | ? | - | - | -
COc1ccccc1C(=O)Nc1ccccn1 | - | - | ? | ? | - | -
CCN1C(=O)c2cccc3c(NC(=O)C4CCCCC4)ccc1c23 | - | - | ? | - | - | -
Cc1cc(=O)n(CC=C(Cl)Cl)c2ccccc12 | - | - | ? | - | - | -
Cc1c(CN2CCCCC2)c(O)n(CCCO)c(=O)c1C#N | - | - | 1.6e-08M | ? | - | -
CC(=O)[C@@H]1[C@@H]2C(=O)N(Cc3ccccc3)C(=O)[C@@H]2C2c3ccccc3C=CN21 (stereo not given in full) | - | - | 1.5e-08M | - | - | -
CCOc1ccccc1-n1c(SCC(=O)NC2CCCC2)nnc1-c1ccoc1C | - | - | ? | - | - | -
CC(C)CN1C(=O)NC(NC(=O)c2ccco2)(C(F)(F)F)C1=O (stereo not given) | - | - | - | - | - | -
Nc1ncnc2c1nc(Br)n2[C@@H]1O[C@H]2COP(=O)(O)O[C@@H]2[C@H]1O | - | - | - | - | - | -
CCOC(=O)C1=C(C(C)=O)C(c2cccnc2)C(C#N)=C(N)O1 (stereo not given) | - | - | - | ? | - | -
COc1ccc(-c2cc(C(F)F)n3ncc(C(=O)N4CCN5CCCC5C4)c3n2)cc1 (stereo not given) | - | - | - | - | - | -
[O-][n+]1c(CN2CCCCC2)nc2cccc3c2c1-c1ccccc1-3 | - | - | 1.7e-08M | - | - | -
Cc1ccc(-n2c3c(cc(C(=O)NC4CCSC4=O)c2=O)C(=O)CCC3)cc1 (stereo not given) | - | - | 1.1e-08M | - | - | -
COc1ccc(NC(=O)C2Cc3ccccc3CN2C(=O)c2ccccc2)cn1 (stereo not given) | - | ? | 5.9e-08M | - | - | -
SMILES | A647 fluor | A488 autofl | Fluorescein autfl | Texas Red fluor | Rhodamine fluor | Resorufin autofl
N#CC(C(=O)NC1CC1)c1nc2ccccc2nc1N1CCN(C/C=C/c2ccccc2)CC1 (stereo not given) | - | ? | 1.29e-07M | - | - | -
COc1ccc2cc3c(N)c(C(=O)NCc4ccco4)sc3nc2c1 | - | - | 2.4e-08M | - | - | -
COCCCNC(=O)C(C#N)c1nc2ccccc2nc1N1CCN(Cc2ccccc2)CC1 (stereo not given) | - | - | - | - | - | -
Cc1csc(NC(=O)CCS(=O)(=O)c2ccc(Br)cc2)n1 | - | - | - | - | - | -
Cc1ccc2c(c1)c(C)c(C)n2CC(O)CN1CCOCC1 (stereo not given) | - | - | 1.4e-08M | 6.43e-08M | 1.23e-08M | ?
O=c1c(-c2ccccc2)[n+]([O-])c2ccccc2n1O | - | - | 1.73e-08M | - | - | -
CCOC(=O)N1CCC(NS(=O)(=O)c2cc(Br)cnc2N)CC1 | - | - | - | - | - | -
N=c1c(C(=O)NCc2ccco2)cc2c(=O)n3ccccc3nc2n1Cc1ccccc1 | - | - | 1.86e-08M | - | - | -
CCc1c(C)c(C#N)c2nc3ccccc3n2c1-n1nc(C)cc1C | - | - | ? | - | - | -
COc1ccc(C2CNC(=O)C2)cc1OC1CCCC1 (stereo not given) | - | - | 1.14e-08M | - | - | -
C=CCOC(=O)C(C#N)c1nc2ccccc2nc1N1CCN(Cc2ccccc2)CC1 (stereo not given) | - | - | ? | ? | - | -
COc1ccc(N(CC(=O)NC2CCCC2)C(=O)c2ccc(N3CCCCC3)nc2)cc1 | - | - | ? | - | - | -
Nc1nc(Cn2nnc(-c3ccccc3F)n2)nc(N2CCOCC2)n1 | - | - | - | - | - | -
c1ccc(N2CCN(c3nc4ccccc4n4nnnc34)CC2)cc1 | - | - | 1.85e-08M | - | - | -
Cc1c(CCC#N)c(N2CCN(C3CCCCC3)CC2)n2c(nc3ccccc32)c1C#N | - | - | 1.1e-08M | - | - | -
CCN1C(=O)c2cccc3c(NC(=O)c4ccc5c(c4)OCCO5)ccc1c23 | - | ? | 5.54e-08M | - | - | -
COc1cccc(/C=C/c2ccncc2)c1OC | - | - | - | - | - | -
O=C(NC1CCCC1)C(c1ccsc1)N(Cc1ccco1)C(=O)Cc1cccs1 (stereo not given) | - | - | 1.1e-08M | - | - | -
CN(C)CCCNc1cc(O)c2c(c1O)C(=O)c1ccccc1C2=O | - | - | ? | 4.6e-08M | 1.8e-08M | 1.3e-08M
COCC(=O)N1CCC2(CC1)CN(Cc1ccccc1OC)C2 | - | - | ? | - | - | -
O=C(c1ccc(Cl)cc1)C1C2C(=O)N(c3ccccc3)C(=O)C2C2CCCN21 (stereo not given) | - | ? | 5.2e-08M | - | - | -
CCOC(=O)c1sc(=NC(=O)c2ccc(S(=O)(=O)N3CC(C)OC(C)C3)cc2)n(C)c1C (stereo not given) | - | - | - | - | - | -
CN(C)CC[C@H](c1ccc(Cl)cc1)c1ccccn1 | - | - | 1.3e-08M! | ? | - | -
Cc1ccc(C)n1Cc1ccc(C(=O)O)cc1 | ? | - | 1.1e-08M | - | - | -
Cc1ccc(CN(C(=O)c2c(F)cccc2F)C2CC(C)(C)NC(C)(C)C2)o1 | - | - | - | - | - | -
C[N@@+]1(CC[N@@+]2(C)CCC[C@H]2c2cccnc2)CCC[C@@H]1c1cccnc1 | - | - | - | - | - | -
